The results in this text go back to PubChem BioAssay AID624405 (Broad Institute, 2012).

The campaign covered roughly 1,900 compounds. About 250 (13%) were called active. Not shown: some 4% with an inconclusive outcome.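 The calls were made as follows: active = fitted curve reaches 40% rescue activity at or below the top valid dose, in every test run; inconclusive = test runs disagree, some active and some inactive; inactive = every run misses the threshold or moves the wrong way.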 The list is a sample of the results. A call without a number means that no potency is given here. Potency and affinity values are given separately.

The assay is described as follows: suppressors of statin myotoxicity in myotubes, dose response, cell-based, C2C12 myotubes, ATP luminescence, cherry pick (AID 624405).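 Also: myotubes are challenged with simvastatin at 10 µM to lower ATP.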 The settings on record: C2C12 myotubes + simvastatin, 48 h, scaled: DMSO wells 0, geranylgeraniol wells 100; series mostly up to 19.5 µM.
For the molecule `CC(C)(C)C(=O)Nc1ccc(C(=O)NCc2cccnc2)cc1`, the outcome was inactive. Regarding `COc1cc(OC)cc(C(=O)NCc2cccnc2)c1`, the result was inactive. Under `COc1cnc(N(C)C)nc1Sc1ccc(Cl)cc1` stands “inactive”. Under `CCOC(=O)c1nnc(-c2ccc(C)cc2)nc1Sc1ccc(Cl)cc1` stands “inactive”. Turning to `COc1ccc(S(=O)(=O)Nc2ccc3c(c2)C(=O)N([C@@H](C)CO)C[C@@H](C)[C@H](CN(C)S(=O)(=O)c2ccc(F)cc2)OCCCC[C@@H](C)O3)cc1`, the outcome was inactive. For the molecule `COc1ccc(C(=O)c2nc3c(n2O)CCCC3)cc1OC`, the result was inactive. For the molecule `Cc1ccc2nc(-c3cccc(NC(=O)c4ccc5c(c4)OCCO5)c3)oc2c1`, the result was inactive. `Cc1ccc(-c2csc(-c3c[nH]c4ccccc34)n2)cc1`: the result was inactive. Under `COc1ccc(-c2noc(CCCC(=O)NCCc3ccccc3)n2)cc1OC` stands “inactive”; under `CC(C)NC(=O)N(C)C[C@@H]1Oc2ccc(NC(=O)Nc3cccc4ccccc34)cc2CC(=O)N([C@@H](C)CO)C[C@@H]1C`, “inactive”.

As to `O=C(NCC(=O)N(Cc1ccccc1)C(C(=O)NC1CCCCC1)c1ccco1)c1ccco1` (configuration not stated), the result was inactive. Consider `COc1ccc(CNC(=O)C2CCCN(S(=O)(=O)c3ccc4c(c3)CCCN4C(C)=O)C2)cc1` (configuration not stated), for which the outcome was inactive. As for `COc1ccc(CNS(=O)(=O)c2ccc3c(c2)CCN3C(=O)C2CCC2)cc1`, the outcome was inactive.

Regarding `C[C@@H]1CCCCO[C@@H](CN(C)S(=O)(=O)c2ccc(Cl)cc2)[C@H](C)CN([C@@H](C)CO)C(=O)c2cc(NS(C)(=O)=O)ccc2O1`, the result was inactive. As for `CC(C)COc1nc2ccccc2c(=O)n1OCC(=O)O`, the result was inactive. Under `CC(C)C#Cc1ccc2c(c1)O[C@@H](CN(C)C(=O)C1CCC1)[C@@H](C)CN([C@@H](C)CO)S2(=O)=O` stands “inactive”. Consider `NNC(=O)c1nn(-c2ccc(Cl)cc2)cc1O`, for which the result was inactive. Regarding `COc1ccc(-n2cnc3cc(NCc4cccs4)ccc32)cc1`, the result was inactive. Under `C[C@H](CO)N1C[C@H](C)[C@@H](CN(C)Cc2ccc(Cl)c(Cl)c2)Oc2ccc(NC(=O)CCC(F)(F)F)cc2CC1=O` stands “inactive”. Under `Cc1ccc(S(=O)(=O)n2nc(-c3ccco3)nc2SCc2ccccc2)cc1` stands “inactive”; under `O=S(=O)(NCC1CCN(S(=O)(=O)c2ccccc2)CC1)c1ccccc1`, “inactive”. Consider `CCOC(=O)[C@H]1[C@H]2COc3ccc(Cl)cc3[C@@H]2N2C(=O)c3ccccc3NC(=O)[C@@]12C`, for which the result was inactive. Consider `O=C(CNS(=O)(=O)c1ccc(Br)s1)N1CCN(c2ncccn2)CC1`, for which the outcome was inactive. With `Cc1nc2ccc(S(=O)(=O)NCC(=O)N3CCCC(C)C3)cc2s1` (configuration not stated), the result was inactive. Under `C[C@H]1CN([C@@H](C)CO)C(=O)Cc2cc(NC(=O)CCC(F)(F)F)ccc2O[C@@H]1CN(C)Cc1ccc(Oc2ccccc2)cc1` stands “inactive”; under `COc1ccc(CCNC(=O)c2ccc(N3CCCC3=O)cc2)cc1`, “inactive”.

In the case of `COc1ccc(CNC(=O)CCOc2ccc(C(C)(C)C)cc2)cc1`, the result was inactive.

`Cc1ccc(Cl)cc1NC(=O)COC(=O)CC1CC2CCC1C2` (configuration not stated): the result was inactive. Under `COc1cccc(S(=O)(=O)N(C)C[C@H]2OCc3ccccc3-c3c(n(C)c4ccccc34)C(=O)N([C@H](C)CO)C[C@H]2C)c1` stands “inactive”; under `COc1ccc(CN(C)C[C@@H]2Oc3ccc(NS(=O)(=O)c4ccccc4)cc3CC(=O)N([C@H](C)CO)C[C@H]2C)cc1`, “inactive”. Regarding `CCOC(=O)N1CCN(C2CC(=O)N(c3ccc(Oc4ccccc4)cc3)C2=O)CC1` (configuration not stated), the result was inactive. For `CCOC(=O)N1CCN(c2ccccc2O)CC1`, the outcome was inactive. For the molecule `C[C@@H]1CN([C@H](C)CO)C(=O)c2cc(NS(C)(=O)=O)ccc2O[C@@H](C)CCCCO[C@@H]1CN(C)Cc1ccc(Cl)c(Cl)c1`, the result was inactive. In the case of `COc1ccc(C(=O)N2C[C@H]3[C@@H](c4ccccc42)[C@@H](CO)N3Cc2ccccc2)cc1`, the result was inactive.

As for `CCN(CC)c1nc(C#N)cc(-c2ccc(OC)cc2)n1`, the result was inactive. Under `C[C@H](CO)N1C[C@H](C)[C@@H](CN(C)C(=O)Nc2ccccc2)Oc2ncc(C#CC3CCCC3)cc2C1=O` stands “inactive”; under `C[C@H](CO)N1C[C@H](C)[C@@H](CN(C)C(=O)Nc2cccc3ccccc23)OCCCC[C@H](C)Oc2ccc(NC(=O)Nc3ccc4c(c3)OCO4)cc2C1=O`, “inactive”. As to `Cc1ccc(S(=O)(=O)Nc2ccc3c(c2)C(=O)N([C@H](C)CO)C[C@@H](C)[C@H](CN(C)Cc2ccc(Cl)c(Cl)c2)O3)cc1`, the result was inactive. Under `CCOC(=O)C1=C(C)Nc2ccccc2N=C1NC(=O)c1cccc(S(=O)(=O)N(C)C)c1` stands “inactive”; under `COc1ccc(C(=O)N2C[C@@H]3[C@H](c4ccccc42)[C@H](CO)N3Cc2ccccc2)cc1`, “inactive”.

Turning to `COC(=O)C1(C(=O)OC)NOC2C(=O)N(c3ccc(Cl)cc3Cl)C(=O)C21` (configuration not stated), the outcome was inactive. Under `C[C@@H](NC(=O)C[C@@H]1CC[C@@H]2[C@H](COC[C@H](O)CN2Cc2ccc(C(F)(F)F)cc2)O1)c1ccccc1` stands “inactive”; under `COc1ccc(S(=O)(=O)Nc2ccc3c(c2)C(=O)N([C@H](C)CO)C[C@H](C)[C@H](CN(C)S(=O)(=O)c2ccc(F)cc2)OCCCC[C@H](C)O3)cc1`, “inactive”. Take `CCC(C)(CCNC(=O)Cc1ccccc1)c1ccccc1OC` (configuration not stated): the outcome was inactive.

On to `C[C@H](CO)N1C[C@H](C)[C@@H](CN(C)Cc2ccc(-c3ccccc3)cc2)Oc2ccc(NC(=O)Cc3ccccc3)cc2CC1=O`, for which the outcome was inactive. For the molecule `C[C@H]1CN([C@@H](C)CO)C(=O)Cc2cc(NC(=O)CCCCCC(=O)Nc3ccccc3N)ccc2O[C@@H]1CN(C)Cc1ccc(-c2ccccc2)cc1`, the result was inactive. Under `C[C@H](CO)N1C[C@H](C)[C@@H](CN(C)Cc2ccc(-c3ccccc3)cc2)Oc2ccc(NC(=O)CCCCCC(=O)Nc3ccccc3N)cc2CC1=O` stands “inactive”. Under `Cc1noc(C)c1S(=O)(=O)Nc1ccc2c(c1)C(=O)N([C@@H](C)CO)C[C@@H](C)[C@@H](CN(C)S(=O)(=O)c1ccc(Cl)cc1)OCCCC[C@H](C)O2` stands “inactive”; under `c1ccc2c(c1)CNC1(CCCCC1)C2`, “inactive”; under `COc1ccc(S(=O)(=O)Nc2ccc3c(c2)C(=O)N([C@@H](C)CO)C[C@@H](C)[C@@H](CN(C)C(=O)Nc2cccc4ccccc24)OCCCC[C@H](C)O3)cc1`, “inactive”. Consider `C[C@@H]1CN([C@H](C)CO)C(=O)Cc2cc(NC(=O)Nc3cccc4ccccc34)ccc2O[C@H]1CN(C)CC1CCCCC1`, for which the outcome was inactive.

On to `COc1ccc(S(=O)(=O)Nc2cccc3c2O[C@@H](CN(C)Cc2ccc(Oc4ccccc4)cc2)[C@@H](C)CN([C@@H](C)CO)C3=O)cc1`, for which the outcome was inactive. Under `C[C@H]1CCCCO[C@H](CN(C)C(=O)C2CCCCC2)[C@@H](C)CN([C@@H](C)CO)C(=O)c2cc(NC(=O)NC3CCCCC3)ccc2O1` stands “inactive”; under `C[C@H]1CCCCO[C@@H](CN(C)S(=O)(=O)c2ccc(Cl)cc2)[C@@H](C)CN([C@@H](C)CO)C(=O)c2cc(NS(C)(=O)=O)ccc2O1`, “inactive”.

Regarding `C[C@@H]1CN([C@H](C)CO)C(=O)c2cc(NC(=O)Nc3ccc(C(F)(F)F)cc3)ccc2O[C@@H]1CN(C)Cc1ccc(C(=O)Nc2ccccc2N)cc1`, the outcome was inactive. On to `C[C@@H]1CN([C@H](C)CO)C(=O)Cc2cc(N(C)C)ccc2O[C@H]1CN(C)Cc1ccc(C(=O)Nc2ccccc2N)cc1`, for which the outcome was inactive. Regarding `C[C@H](CO)N1C[C@H](C)[C@@H](CN(C)Cc2ccc(C(=O)Nc3ccccc3N)cc2)Oc2ccc(NC(=O)Nc3ccc(C(F)(F)F)cc3)cc2C1=O`, the result was inactive. Regarding `C[C@@H]1CN([C@@H](C)CO)C(=O)c2cc(NC(=O)Nc3ccc(C(F)(F)F)cc3)ccc2O[C@H]1CN(C)Cc1ccc(C(=O)Nc2ccccc2N)cc1`, the outcome was inactive. Under `CC1=CCn2c(=O)c3ccccc3c(=O)n2C1` stands “inactive”; under `CCOC(=O)c1cc2ccc(OC)c(OC)c2c(=O)s1`, “inactive”; under `COc1ccc(N(Cc2cc(=O)[nH]c3ccccc23)C(=O)c2ccco2)cc1`, “inactive”.

With `Cc1cc(C(=O)COC(=O)CN=C2NS(=O)(=O)c3ccccc32)c(C)n1CCc1ccc(Cl)cc1`, the outcome was inactive. Under `Cc1ccnc2nc(C(=O)OCC(=O)c3ccccc3)nn12` stands “inactive”; under `C[C@@H]1CN([C@H](C)CO)C(=O)c2cccc(NC(=O)C3CCCCC3)c2O[C@H]1CN(C)S(=O)(=O)c1ccc(Cl)cc1`, “inactive”.

`O=C(c1cnn2c(C(F)F)cc(-c3ccccc3)nc12)N1CCc2ccccc21`: the result was inactive. Regarding `CCC(C)NC(=O)Cn1c(=O)n(CCCC(=O)NCc2ccccc2Cl)c(=O)c2ccccc21` (configuration not stated), the outcome was inactive.

Regarding `CCOC(=O)c1cc(=O)n(Cc2ccccc2C)c2ccccc12`, the outcome was inactive.

Take `C[C@H](CO)N1C[C@H](C)[C@H](CN(C)C(=O)Nc2cccc3ccccc23)OCCCC[C@H](C)Oc2ccc(NS(=O)(=O)c3ccc(Cl)cc3)cc2C1=O`: the result was inactive.

`C[C@@H]1CN([C@@H](C)CO)C(=O)c2cc(NC(=O)c3ccncc3)ccc2O[C@@H](C)CCCCO[C@@H]1CN(C)Cc1ccc(C(F)(F)F)cc1`: the result was inactive. Under `CC(=O)c1c(C)[nH]c(C(=O)CSc2nnc(C3CCCCC3)n2N)c1C` stands “inactive”; under `CC1CSc2nc3sc4c(c3c(=O)n21)CCCC4` (configuration not stated), “inactive”; under `COc1cc2c(N3CCOCC3)cc(O)c(CC(=O)Nc3ccccc3)c2cc1OC`, “inactive”. Under `O=C(Oc1ccc(C(=S)N2CCOCC2)cc1Br)c1ccccc1F` stands “inactive”. Regarding `C[C@@H]1CN([C@H](C)CO)S(=O)(=O)c2ccc(/C=C/c3ccccc3)cc2O[C@@H]1CN(C)C(=O)NC1CCCC1`, the result was inactive.

With `COc1ccc(S(=O)(=O)Nc2ccc3c(c2)CC(=O)N([C@@H](C)CO)C[C@H](C)[C@@H](CN(C)Cc2ccc(Cl)c(Cl)c2)O3)cc1`, the outcome was inactive. Under `Cc1ccc(S(=O)(=O)NNC(=O)c2snnc2C)cc1` stands “inactive”; under `COC(=O)c1cn(Cc2ccc(C(F)(F)F)cc2)cc(F)c1=O`, “inactive”.
